Drawing on PubChem BioAssay (NCATS), this text covers Potency and Z-AUC for three molecules.

Assay [1] can be described thus: qHTS to identify inhibitors of the type 1 interferon - major histocompatibility complex class I in skeletal muscle: primary screen against the NCATS Mechanism Interrogation Plate v5.0 (MIPE) Libary (AID 1347411).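 Also: plate controls were vehicle for no effect and reference inhibitor for full effect; nearly all actives have a fitted effect of over 65% in size.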 In short, it runs like this:
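Immortalized human myoblasts (C25cl48) with HiBit knocked into endogenous HLA-B*08:01 were stimulated with 4 ng/ml IFN-beta and given compounds in 11-point 1:3 titration from 46 uM. After 24 h at 37 C, lytic HiBiT luminescence was read.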
(In general: qHTS replaces the single test concentration by a dilution series.)

Assay [2] can be described thus: Primary qHTS for inhibitors of nuclear receptor binding SET domain protein 2 (NSD2) in an isogenic RCH-ACV NSD2 p.E1099K mutant (9B) (AID 1645876). Also: nearly all actives have a fitted effect of over 70% in size. Also: potency is read from the fitted curve at half-maximal effect.
A short description of assay [3]: Primary qHTS for inhibitors of nuclear receptor binding SET domain protein 2 (NSD2) in an RCH-ACV wild type WT cells (2C) (AID 1645877). Also: nearly all actives have a fitted effect of over 70% in size. Also: potency is read from the fitted curve at half-maximal effect.
In assay [4] the target is Phospholipid hydroperoxide glutathione peroxidase GPX4 (Homo sapiens) (UniProt P36969). The experiment in a line: Primary qHTS Assay for Inhibitors of Recombinant Selenoprotein Glutathione Peroxidase 4 (GPX4) (AID 1845192). Also: nearly all actives have a fitted effect of over 65% in size. The following applies: outcome: dose series up to 50 µM unless noted. The essentials:
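GR-coupled readout: 100 nM GR, 1 mM GSH, 0.5 mM NADPH; NADPH fluorescence (ex 340/em 450 nm) read at t=0 and after 15 min RT. GPX4 200 nM, preincubated 30 min with compound; substrate 0.5 mM CHP.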

Assay [5] is described as follows: qHTS drug screen for cell cycle checkpoint inhibitors in PARPi-resistant BRCA-mutant ovarian cancer cell lines. (AID 1963452; calls by dose curve; also: potency is read from the fitted curve at half-maximal effect). The following applies: PEO1/OlaR viability, CellTiter-Glo luminescence, 96 h; for Z-AUC: stronger effect = lower value. The essentials: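 PEO1, PEO4 and PEO1/OlaR ovarian cancer cells, 600 per well, exposed 96 h at 37C to a dilution series. Viability read by CellTiter-Glo luminescence, normalized to DMSO and empty wells; activity summarized as Z-AUC.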

The target of assay [6] is Glutathione peroxidase 1 (Homo sapiens) (UniProt P07203). The experiment in a line: Primary qHTS Assay for Inhibitors of Recombinant Selenoprotein Glutathione Peroxidase 1 (GPX1) (AID 1845191). Also: nearly all actives have a fitted effect of over 65% in size. The essentials: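 Recombinant GPX1 (10 nM final) was preincubated with compound for 30 min at room temperature, then reacted with 1 mM GSH, 0.5 mM CHP, 0.5 mM NADPH and 100 nM glutathione reductase; NADPH fluorescence (340/450 nm) was read at 0 and 15 min.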
Glutathione peroxidase 1 (Homo sapiens), sequence (P07203 whole entry, looked up): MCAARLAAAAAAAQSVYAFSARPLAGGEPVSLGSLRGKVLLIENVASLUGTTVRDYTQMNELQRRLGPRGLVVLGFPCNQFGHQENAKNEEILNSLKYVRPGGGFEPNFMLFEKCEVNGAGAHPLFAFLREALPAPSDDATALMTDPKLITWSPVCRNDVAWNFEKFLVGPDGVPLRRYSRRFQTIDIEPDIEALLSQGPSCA

[7] abbreviates: measured here: PEO1 parental Z-AUC.

Each structure is given as a SMILES string. Records with an inconclusive call do not appear. Active and inactive are the calls of the source. Unless noted, calls follow the shape of the dose curve; as a rule, active = well fitted curve in the direction sought with a large enough effect; inconclusive = small, poorly fitted or top-dose-only effect, or another doubt; inactive = no such curve, though single readings can be large; an effect the other way counts as inactive or inconclusive.

Phospholipid hydroperoxide glutathione peroxidase GPX4 (Homo sapiens), sequence (P36969 whole entry, looked up): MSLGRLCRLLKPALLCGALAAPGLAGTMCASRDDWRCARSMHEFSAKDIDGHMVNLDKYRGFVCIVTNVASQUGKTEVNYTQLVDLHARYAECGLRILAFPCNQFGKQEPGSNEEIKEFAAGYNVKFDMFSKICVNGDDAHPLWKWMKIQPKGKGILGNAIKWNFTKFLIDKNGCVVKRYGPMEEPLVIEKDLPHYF

As for `CCNCCS(=O)(=O)NC[C@@]1(c2ccccc2)SC(NC(=O)C(C)(C)C)=NN1C(=O)C(C)(C)C`, the Potency result in assay [1] and in assay [4] was “inactive” each time. Further, the figures for the Potency in assay [2], in assay [3] and in assay [5] were 9.3 nM (active), 7.4 nM (active) and 8.7 nM (active), respectively. Besides, the Z-AUC in assay [5] (setting [7]) was -2.33; in assay [5] (measured here: PEO4 Z-AUC), -2.54.

Consider `O=C(C[C@@H]1C/C=C\CCC(=O)O[C@H](c2ccccc2)CNC1=O)NCc1ccc(Cl)cc1`, for which the Potency entry in assay [1], in assay [2], in assay [3] and in assay [4] was “inactive” in each case. Besides, the values for the Z-AUC in assay [5], in assay [5] (setting [7]) and in assay [5] (measured here: PEO4 Z-AUC) were -0.618 (inactive), 0.123 and -0.716, respectively.

In the case of `COc1ccc2c(c1)C(c1ccc(F)cc1)=C(CN1CCCC1)CO2`, the Potency result in assay [1], in assay [2] and in assay [6] was “inactive” each time. In addition, the Z-AUC in assay [5] was -0.385 (inactive); in assay [5] (setting [7]), 0.0924; in assay [5] (measured here: PEO4 Z-AUC) it was 0.0293.
